Test results taken from ChEMBL document CHEMBL3988442, “University of Dundee, Small-Polar-MMV Screening Library” (2021).

Species on record: Homo sapiens
Experiment: To identify inhibition of the IFN signalling (Jak-Stat) pathway via expression of an eGFP reporter gene under the control of an IFN-stimulated response element (ISRE) containing MxA promoter.
Format: functional
Parameters: scale not given: direction of the effect not stated beside the values
Details: 30 µM

Which Percent Effect does the source give for `Cn1ccc(CN2CCC(COC3CCCC3)CC2)cc1=O` here?
Its Percent Effect is 26.8%.

With `CCCC(NC(=O)c1cc(C)ccc1C)c1nnn[nH]1` (stereo not given) as the compound, how does the Percent Effect read?
The Percent Effect was 12.3%.

With `NC(=O)C1CCCN(C(=O)c2cnc3c(cnn3C3CCCC3)c2)C1` (stereo not given) as the compound, how does the Percent Effect read?
Its Percent Effect is 19.3%.

With `Cc1ccc(NC2CCN(C(=O)CN(C)C3CC3)CC2)nn1` as the compound, how does the Percent Effect read?
Its Percent Effect is -12.3%.

Which Percent Effect does the source give for `CCCOCC(=O)NC1CCc2nc(C)cn2C1` (stereo not given) here?
Its Percent Effect is 0.806%.

`CNC(=O)c1cc2c(nc1NCC(C)C)CCN(S(=O)(=O)C1CC1)CC2` was tested. Which Percent Effect did it give?
Its Percent Effect is -2.8%.

`CC(C)n1cc(S(=O)(=O)N2CCCCC2)cn1` was tested. Which Percent Effect did it give?
Its Percent Effect is 2.73%.

Which Percent Effect does the source give for `Cc1cccc(N2CCN(C(=O)CN3CCN(CCO)CC3)CC2)c1` here?
Its Percent Effect is 10.3%.

`CNc1cccc(C2CCCN(C(=O)c3ccncc3)C2)n1` (stereo not given) was tested. Which Percent Effect did it give?
Its Percent Effect is -2.26%.

For `CCN(CC)C(=O)Cn1ccc2cc(NC(=O)C3CCCO3)ccc21` (stereo not given), which Percent Effect is on record?
The Percent Effect was 2.47%.

Which Percent Effect does the source give for `Cc1nccn1-c1cc(CNC(=O)C(C)(C)C)ccn1` here?
The Percent Effect was -3.27%.

Which Percent Effect does the source give for `CCOc1ccc(C(=O)NS(=O)(=O)c2cncc(Br)c2)cc1OC` here?
The Percent Effect was 2.53%.

`CC(C)CNC(=O)CN1C=Nc2ccccc2S1(=O)=O` was tested. Which Percent Effect did it give?
The Percent Effect was 2.69%.

For `CC(CNC(=O)N1CCSCC1)Cc1cccs1` (stereo not given), which Percent Effect is on record?
Its Percent Effect is 1.53%.

How did the Percent Effect turn out when `NS(=O)(=O)CCNC(=O)c1nnn(-c2ccc(F)cc2)c1C1CC1` was run?
The Percent Effect was -4.31%.

How did the Percent Effect turn out when `O=C(NCCOCC(F)(F)F)c1ccc(-c2ccco2)[nH]c1=O` was run?
Its Percent Effect is 19.7%.

Which Percent Effect does the source give for `O=C(NCCO)Nc1cccc(Cl)c1SC(F)F` here?
The Percent Effect was 28.9%.

Which Percent Effect does the source give for `Cc1nc(CN2CCCCC2Cn2cncn2)nc2ccccc12` (stereo not given) here?
Its Percent Effect is 2.22%.

How did the Percent Effect turn out when `N#CCSCCCN1CCCN(C(=O)c2ccccc2)CC1` was run?
The Percent Effect was 14.4%.

With `COC(=O)CCN1CCCC1c1ccccc1Cl` (stereo not given) as the compound, how does the Percent Effect read?
Its Percent Effect is 1.88%.

With `Cc1cncc(C2CCCN(C(=O)c3scnc3C)C2)n1` (stereo not given) as the compound, how does the Percent Effect read?
The Percent Effect was 2.09%.

Which Percent Effect does the source give for `COCCc1noc(CN2CCN(CC(O)c3ccccc3)CC2)n1` (stereo not given) here?
The Percent Effect was 12%.

`O=C(NCc1ccc(F)cc1)N1CCC(C2OCCO2)CC1` was tested. Which Percent Effect did it give?
Its Percent Effect is 13.8%.

`Cc1nn(C)c(C)c1C1CCCN1CC(=O)NC(C1CC1)C1CC1` (stereo not given) was tested. Which Percent Effect did it give?
The Percent Effect was 4.1%.

Which Percent Effect does the source give for `Cn1ccc(C(=O)NC2CCC23CCN(C(=O)c2ccncc2)CC3)c1` (stereo not given) here?
Its Percent Effect is 3.03%.

Which Percent Effect does the source give for `CN(CC(=O)N1CCN(c2ncccn2)CC1)c1ccc(Cl)cn1` here?
The Percent Effect was 16.3%.

How did the Percent Effect turn out when `Cc1ncsc1CN1CC[C@H]2OCC[C@@]2(C(=O)NC(C)C)C1` was run?
The Percent Effect was 30.1%.

`Cc1nc(C)n(CC2CCCN(CCCOc3ccccc3)C2)n1` (stereo not given) was tested. Which Percent Effect did it give?
The Percent Effect was -1.23%.

`Cc1csc(CNC(=O)N(C)Cc2cnn(C)c2)n1` was tested. Which Percent Effect did it give?
The Percent Effect was 12.9%.

With `Cc1noc(-c2ccc(N3CCCC(C(=O)N4CCSCC4)C3)nc2)n1` (stereo not given) as the compound, how does the Percent Effect read?
Its Percent Effect is -0.682%.

Which Percent Effect does the source give for `CC(=O)NCCNC(=O)CN1CCN(Cc2nccn2C)C(C)C1` (stereo not given) here?
The Percent Effect was 0.801%.

With `COc1ccc(CNC2CCN(CCc3ccncc3)CC2)cc1O` as the compound, how does the Percent Effect read?
The Percent Effect was -0.697%.

How did the Percent Effect turn out when `O=C1[C@@H]2CCN(Cc3ccoc3)C[C@@H]2OCCN1Cc1cccnc1` was run?
Its Percent Effect is -11.6%.

For `Cc1nccn1-c1cc(CNC(=O)CCNC(=O)C2CCCC2)ccn1`, which Percent Effect is on record?
The Percent Effect was 5.17%.

For `Cc1nn(C)cc1CN1CCC(C2Nc3ccccc3S(=O)(=O)N2)CC1` (stereo not given), which Percent Effect is on record?
The Percent Effect was -1.1%.

`O=C(N[C@@H]1CN(Cc2ccc3c(c2)OCO3)[C@@H]2CCCO[C@@H]21)C1CC1` was tested. Which Percent Effect did it give?
The Percent Effect was 4.07%.

How did the Percent Effect turn out when `CC(C)c1nnc2n1CCN(Cc1csc(CC(=O)N(C)C)n1)C2` was run?
The Percent Effect was 34.2%.

For `COc1ccc(NC(=O)NCC(O)c2ccc(F)cc2F)c(OC)c1` (stereo not given), which Percent Effect is on record?
Its Percent Effect is 12.5%.

`Cc1ccc(Cl)cc1C(=O)N1CCC2(CC1)c1ccccc1[C@@H](N)[C@@H]2O` was tested. Which Percent Effect did it give?
Its Percent Effect is 2.23%.

For `Cc1cc(C)n(CC2CCCN2C(=O)c2ccc3c(c2)nnn3C)n1` (stereo not given), which Percent Effect is on record?
Its Percent Effect is -9.03%.

These compounds were tested against T1, Tyrosyl-tRNA synthetase, putative (Trypanosoma cruzi (strain CL Brener)) (UniProt Q4DSP6) (assay: Trypanosoma cruzi tyrosyl tRNA synthetase (TcYRS) _High Tyrosine SOP). Details: 30 µM.
T1 sequence (whole entry): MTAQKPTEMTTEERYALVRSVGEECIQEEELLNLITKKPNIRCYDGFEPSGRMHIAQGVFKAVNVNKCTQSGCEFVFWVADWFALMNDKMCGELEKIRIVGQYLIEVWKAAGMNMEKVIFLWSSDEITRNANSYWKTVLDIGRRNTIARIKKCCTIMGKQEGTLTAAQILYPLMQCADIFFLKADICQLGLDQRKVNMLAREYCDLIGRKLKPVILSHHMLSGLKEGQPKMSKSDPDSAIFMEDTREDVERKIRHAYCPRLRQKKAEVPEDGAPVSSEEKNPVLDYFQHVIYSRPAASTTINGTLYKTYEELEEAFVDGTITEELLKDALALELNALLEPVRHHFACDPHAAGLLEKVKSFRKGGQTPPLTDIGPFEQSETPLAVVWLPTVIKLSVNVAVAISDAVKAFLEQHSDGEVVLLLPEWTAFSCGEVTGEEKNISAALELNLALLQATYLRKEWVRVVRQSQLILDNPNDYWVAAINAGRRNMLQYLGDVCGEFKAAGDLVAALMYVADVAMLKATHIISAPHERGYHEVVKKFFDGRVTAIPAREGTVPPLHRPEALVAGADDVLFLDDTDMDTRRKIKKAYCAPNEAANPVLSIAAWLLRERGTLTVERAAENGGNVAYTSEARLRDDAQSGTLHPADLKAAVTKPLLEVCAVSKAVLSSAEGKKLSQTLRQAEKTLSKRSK
Format: functional
Parameters: scale not given: direction of the effect not stated beside the values

For `Cn1ccc(CN2CCC(COC3CCCC3)CC2)cc1=O`, which Percent Effect is on record?
The Percent Effect was -10.4%.

`CCCC(NC(=O)c1cc(C)ccc1C)c1nnn[nH]1` (stereo not given) was tested. Which Percent Effect did it give?
Its Percent Effect is 6.01%.

With `NC(=O)C1CCCN(C(=O)c2cnc3c(cnn3C3CCCC3)c2)C1` (stereo not given) as the compound, how does the Percent Effect read?
Its Percent Effect is 6.4%.

`Cc1ccc(NC2CCN(C(=O)CN(C)C3CC3)CC2)nn1` was tested. Which Percent Effect did it give?
The Percent Effect was 4.17%.

How did the Percent Effect turn out when `CCCOCC(=O)NC1CCc2nc(C)cn2C1` (stereo not given) was run?
The Percent Effect was 7.45%.

With `CNC(=O)c1cc2c(nc1NCC(C)C)CCN(S(=O)(=O)C1CC1)CC2` as the compound, how does the Percent Effect read?
The Percent Effect was 2.15%.

`CC(C)n1cc(S(=O)(=O)N2CCCCC2)cn1` was tested. Which Percent Effect did it give?
The Percent Effect was 6.35%.

For `Cc1cccc(N2CCN(C(=O)CN3CCN(CCO)CC3)CC2)c1`, which Percent Effect is on record?
Its Percent Effect is 9.38%.

With `CNc1cccc(C2CCCN(C(=O)c3ccncc3)C2)n1` (stereo not given) as the compound, how does the Percent Effect read?
Its Percent Effect is 6.45%.

How did the Percent Effect turn out when `CCN(CC)C(=O)Cn1ccc2cc(NC(=O)C3CCCO3)ccc21` (stereo not given) was run?
Its Percent Effect is 6.37%.

How did the Percent Effect turn out when `Cc1nccn1-c1cc(CNC(=O)C(C)(C)C)ccn1` was run?
The Percent Effect was 2.15%.

With `CCOc1ccc(C(=O)NS(=O)(=O)c2cncc(Br)c2)cc1OC` as the compound, how does the Percent Effect read?
Its Percent Effect is 3.7%.

For `CC(C)CNC(=O)CN1C=Nc2ccccc2S1(=O)=O`, which Percent Effect is on record?
Its Percent Effect is 0.493%.

For `CC(CNC(=O)N1CCSCC1)Cc1cccs1` (stereo not given), which Percent Effect is on record?
Its Percent Effect is 4.95%.

Which Percent Effect does the source give for `NS(=O)(=O)CCNC(=O)c1nnn(-c2ccc(F)cc2)c1C1CC1` here?
Its Percent Effect is 9.9%.

How did the Percent Effect turn out when `O=C(NCCOCC(F)(F)F)c1ccc(-c2ccco2)[nH]c1=O` was run?
Its Percent Effect is 6.4%.

How did the Percent Effect turn out when `O=C(NCCO)Nc1cccc(Cl)c1SC(F)F` was run?
The Percent Effect was -5.26%.

How did the Percent Effect turn out when `Cc1nc(CN2CCCCC2Cn2cncn2)nc2ccccc12` (stereo not given) was run?
Its Percent Effect is 10.5%.

`N#CCSCCCN1CCCN(C(=O)c2ccccc2)CC1` was tested. Which Percent Effect did it give?
Its Percent Effect is 1.04%.

`COC(=O)CCN1CCCC1c1ccccc1Cl` (stereo not given) was tested. Which Percent Effect did it give?
Its Percent Effect is 3.83%.

Which Percent Effect does the source give for `Cc1cncc(C2CCCN(C(=O)c3scnc3C)C2)n1` (stereo not given) here?
Its Percent Effect is 3.23%.

With `COCCc1noc(CN2CCN(CC(O)c3ccccc3)CC2)n1` (stereo not given) as the compound, how does the Percent Effect read?
The Percent Effect was 11.5%.

How did the Percent Effect turn out when `O=C(NCc1ccc(F)cc1)N1CCC(C2OCCO2)CC1` was run?
Its Percent Effect is 6.38%.

With `Cc1nn(C)c(C)c1C1CCCN1CC(=O)NC(C1CC1)C1CC1` (stereo not given) as the compound, how does the Percent Effect read?
The Percent Effect was 5.42%.

With `Cn1ccc(C(=O)NC2CCC23CCN(C(=O)c2ccncc2)CC3)c1` (stereo not given) as the compound, how does the Percent Effect read?
Its Percent Effect is 5.21%.

How did the Percent Effect turn out when `CN(CC(=O)N1CCN(c2ncccn2)CC1)c1ccc(Cl)cn1` was run?
The Percent Effect was 4.76%.

For `Cc1ncsc1CN1CC[C@H]2OCC[C@@]2(C(=O)NC(C)C)C1`, which Percent Effect is on record?
Its Percent Effect is -1.06%.

Which Percent Effect does the source give for `Cc1nc(C)n(CC2CCCN(CCCOc3ccccc3)C2)n1` (stereo not given) here?
The Percent Effect was 3.12%.

For `Cc1csc(CNC(=O)N(C)Cc2cnn(C)c2)n1`, which Percent Effect is on record?
Its Percent Effect is 5.94%.

With `Cc1noc(-c2ccc(N3CCCC(C(=O)N4CCSCC4)C3)nc2)n1` (stereo not given) as the compound, how does the Percent Effect read?
Its Percent Effect is 1.07%.

`CC(=O)NCCNC(=O)CN1CCN(Cc2nccn2C)C(C)C1` (stereo not given) was tested. Which Percent Effect did it give?
Its Percent Effect is 7.92%.

How did the Percent Effect turn out when `COc1ccc(CNC2CCN(CCc3ccncc3)CC2)cc1O` was run?
Its Percent Effect is -6.93%.

Which Percent Effect does the source give for `O=C1[C@@H]2CCN(Cc3ccoc3)C[C@@H]2OCCN1Cc1cccnc1` here?
Its Percent Effect is 4.25%.

For `Cc1nccn1-c1cc(CNC(=O)CCNC(=O)C2CCCC2)ccn1`, which Percent Effect is on record?
The Percent Effect was 8.37%.

`Cc1nn(C)cc1CN1CCC(C2Nc3ccccc3S(=O)(=O)N2)CC1` (stereo not given) was tested. Which Percent Effect did it give?
Its Percent Effect is 6.45%.

With `O=C(N[C@@H]1CN(Cc2ccc3c(c2)OCO3)[C@@H]2CCCO[C@@H]21)C1CC1` as the compound, how does the Percent Effect read?
The Percent Effect was 1.04%.

Which Percent Effect does the source give for `CC(C)c1nnc2n1CCN(Cc1csc(CC(=O)N(C)C)n1)C2` here?
Its Percent Effect is -0.49%.

`COc1ccc(NC(=O)NCC(O)c2ccc(F)cc2F)c(OC)c1` (stereo not given) was tested. Which Percent Effect did it give?
Its Percent Effect is 3.12%.

Which Percent Effect does the source give for `Cc1ccc(Cl)cc1C(=O)N1CCC2(CC1)c1ccccc1[C@@H](N)[C@@H]2O` here?
Its Percent Effect is 6.88%.

Which Percent Effect does the source give for `Cc1cc(C)n(CC2CCCN2C(=O)c2ccc3c(c2)nnn3C)n1` (stereo not given) here?
The Percent Effect was 3.23%.
